Changes are numbered by the printed parent chain. Over roughly 24,000 sequences, “enrichment r” has its median near 0.99; the highest 2% begin near 3.7. The list comes from a sample in which the highest values are over-represented; it also holds similar and randomly drawn sequences.
T1: UNK ZnF1-3 (human, UniProt Q9C0B0 31-174)
T1 sequence: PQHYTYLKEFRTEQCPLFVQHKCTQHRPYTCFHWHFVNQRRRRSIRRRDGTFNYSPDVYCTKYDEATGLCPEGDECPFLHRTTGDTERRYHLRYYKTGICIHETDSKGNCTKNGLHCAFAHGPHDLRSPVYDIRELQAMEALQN

B1: 33328512_33328632_5828_CDS_ENSG00000198646_ENST00000359003|human|control|control (ssRNA)
RNA: GGGAGUUCUACAGUCCGACGAUCAUCUGCACCAUAUUGUUCUUCCCCUUUCUCAAGAGAGCCUGUAACUUUCUUACAUGCCUUGGUCAACAAAAUUUGGCCAAUUUUGUCCACUUUUCCUUUGCCCUUACUAGACGAGACUGGCAACAGAGGAUUGAGCAUCA
B2: chr12:95365269:95365270:-_ENSG00000184752_ENST00000327772|hu_hu|motif|central (ssRNA)
RNA: GGGAGUUCUACAGUCCGACGAUCUCAUUGUCUUUACUUGUAAGGUGUUGAAGGUGGGAUCCACUCCUGAAUCUUCUUUCGGGUGGUAGAAUAAGGUACAUAUUGUUCUGGGGUGCCAGUCACGUUGAAUUUAUGGUUCGUCCACAACAGAGGAUUGAGCAUCA
B3: chrX:106345308:106345309:+_ENSMUSG00000031246_ENSMUST00000033598|mus_mus|motif|central (ssRNA)
RNA: GGGAGUUCUACAGUCCGACGAUCUUCUCUCAUCCACUUCCGAUUCUCUUCAUUAGCUGCAAUAUCUUUUUCUUCAAAUCCGGUUUUGUUGGCUUCUAAGAAACAAAGCACAUCUUGCUGUUUCUUCUUAAUCGCCGUAGAGCCCAACAGAGGAUUGAGCAUCA
B4: 25284998_25285535_556_3pUTR_ENSMUSG00000054793_ENSMUST00000068023|mouse|control|control (ssRNA)
RNA: GGGAGUUCUACAGUCCGACGAUCCACGCUCCACACCUUGCCGUUCUCCUGGCCGCUGCUCACUCCUUUCAACUCCUUGCGAUCCCGAUACCAGCGCAGGACCGCUGCGGGGCGCGACCGCGGAACCAGGCAGCUGAGUUCCACCAACAGAGGAUUGAGCAUCA
B5: 122215373_122233679_156_5pUTR_ENSG00000114030_ENST00000344337|human|control|control (ssRNA)
RNA: GGGAGUUCUACAGUCCGACGAUCACUUUUCAGGCGAAAGUUCUCUUUUCCUGGGGUGGUCAUGAUUUCAGGCUCAAGGCAACCGAUCCCGGUGCCACCGCUGAAGUUAGCCCCUCGCUCGCCCGCCCGCCGUGCCACUCCCGCCAACAGAGGAUUGAGCAUCA
B6: 36851294_36856410_1128_CDS_ENSMUSG00000022837_ENSMUST00000023535|mouse|control|control (ssRNA)
RNA: GGGAGUUCUACAGUCCGACGAUCAUUUAGCUCCAACAUCAUCUUUGUUCGUUUAGAUCUGAAACUCCUCUGCAAGGCAAUCACAGCAGACGGAAGCUUCUUUAAUCUCUUUCUGGUCUGGAAACCUUUCCAAUAGGCUUGAAUCAACAGAGGAUUGAGCAUCA
B7: chr18:52893488:52893489:-_ENSG00000196628_ENST00000354452|hu_hu|hu_hu_hu_mus_True|48_48 (ssRNA)
RNA: GGGAGUUCUACAGUCCGACGAUCUAUUUAGACCAUUUCCGCGGAGUUAUGGCAUUUACUCAGUGCUGAUAGGUGGAAAAACUACUUGAACAGGGAUUUUUUUUUUCCUUAAUACAUGCCAAGAUUGUGUGGCUGUCAAAACAGCAACAGAGGAUUGAGCAUCA
B8: chr4:142145789:142145790:+_ENSG00000109445_ENST00000262990|hu_hu|FALSE|FALSE (ssRNA)
RNA: GGGAGUUCUACAGUCCGACGAUCACACUGUGCACAAAUUGGUAACUUCUGUACAGAAUUACAAAAGUAGCAAAAUGCUCUAUUCUUCUGCCGCCUCUGACACUUGUCACAUUCCAUUGAGGCAUUACAUGGAUGUUUAGCUAACAACAGAGGAUUGAGCAUCA
B9: chr11:101919151:101919152:-_ENSMUSG00000017314_ENSMUST00000017458|mus_mus|motif|central (ssRNA)
RNA: GGGAGUUCUACAGUCCGACGAUCAAAUGAGAUUCCUAAUAUAAUAAAUAUAUUUCUAGCAUUUGUAAUAAAUAUUCUGUCGGUUCUCCCUCCCUCCCCUUCUCUAGGAUAUGGGCACACAGUGGUUCAGGGACAAGCUUGGGCCAACAGAGGAUUGAGCAUCA
B10: chr17:56552419:56552420:-_ENSMUSG00000013236_ENSMUST00000086828|mus_mus|mus_mus_mus_hu_False|1_68 (ssRNA)
RNA: GGGAGUUCUACAGUCCGACGAUCAAAAAAUACACUAUUUAAAAAAAAUGAAAUGUCACGGGAUACAAAAAAAUAUAGAGUUUUAAAAGAAAGCUGGAUUCUGGUCCCAGCCCAGUGUCCCCAGGCUGCAGAGCGGGGCAGAGGCAACAGAGGAUUGAGCAUCA
B11: chr17:56552419:56552420:-_ENSMUSG00000013236_ENSMUST00000086828|mus_mus|mus_mus_mus_hu_False|68_88 (ssRNA)
RNA: B10 RNA with U48A, G49A, A50G, U53A, G54A, U55A, C56A, C138A, A139G, G143C
B12: chr17:56552419:56552420:-_ENSMUSG00000013236_ENSMUST00000086828|mus_mus|mus_mus_mus_hu_False|28_68 (ssRNA)
RNA: B10 RNA with C107U, A108U, C112A, G114A, U115A, C138A, A139G, G143C
B13: chr17:56552419:56552420:-_ENSMUSG00000013236_ENSMUST00000086828|mus_mus|mus_mus_mus_hu_False|48_68 (ssRNA)
RNA: B10 RNA with G88A, G92A, C93U, U94A, G95A, C138A, A139G, G143C
B14: chr17:56552419:56552420:-_ENSMUSG00000013236_ENSMUST00000086828|mus_mus|mus_mus_mus_hu_False|1_58 (ssRNA)
RNA: B10 RNA with A67G, A68U, A69U, A71C, U73C, A74U, U75G, G77C, G79C, U81A
B15: chr7:7679991:7679992:-_ENSG00000106399_ENST00000396682|hu_hu|hu_hu_hu_mus_False|68_68 (ssRNA)
RNA: GGGAGUUCUACAGUCCGACGAUCUGGGAUGAAUCUUUUCCAGCUUCCCCACGAAGCACACGGGCCGGUCGAUGAAUUGUGGUAACAUGCUGGCGUUGACGCGCGCUUUGGGGAGCUGCAUUAUGUCCUCCAUGAUUCUGCCGCCAACAGAGGAUUGAGCAUCA
B16: 76906679_76906799_897_3pUTR_ENSMUSG00000022010_ENSMUST00000022587|mouse|control|control (ssRNA)
RNA: GGGAGUUCUACAGUCCGACGAUCUGGGGAGGGUUGAAAAGGCACAGAGCUCCUCGGGGUCAAUUAAACCAUUCCUCAGACAUCUGCCACGUUGCACAGGGCACAUCCCUGCUCACUCUCUGAUUAACCUUUAAUUCACUCAACCAACAGAGGAUUGAGCAUCA
B17: 129354385_129360783_1558_CDS_ENSG00000056277_ENST00000370978|human|control|control (ssRNA)
RNA: GGGAGUUCUACAGUCCGACGAUCAUGUUCAGCUUUCUCCUUGCUGGUCAAAAAUUGUAGUCUGCAUUUUGGGCAACGAUGAACUCCUUUUUUCUGAUGCUUCAUGUAAUGAUUCAUGUAGGGGGUUGCCAUUUUACUAACUUUCAACAGAGGAUUGAGCAUCA
B18: chr2:219525992:219525993:+_ENSG00000074582_ENST00000359273|hu_mus|FALSE|FALSE (ssRNA)
RNA: GGGAGUUCUACAGUCCGACGAUCGAUCCAUUUUCCCUGAUACCAAAUGAAGUGGUUUCCAGGGCUGGGGAUAAAUUCAAACUUGGUGGAGAUCCGGCCACUUUCAUGCUGAAGGUAUGAGGUUUCAACACUGAGGUGCUGAGUCAACAGAGGAUUGAGCAUCA
B19: 156047189_156047309_678_CDS_ENSG00000254726_ENST00000532414|human|control|control (ssRNA)
RNA: GGGAGUUCUACAGUCCGACGAUCGAUGGUUGCCCCUUUGGGGCCCACCACCAGCCCCACCACGCGGUAGGGCACCCGCACACGGAUGGUCACCUGGCCGGGCAGAGCAGGAGCCACACCAAAGGCGGCGCCUGACUUGUUGCGCAACAGAGGAUUGAGCAUCA
B20: 107436344_107436464_280_CDS_ENSMUSG00000020721_ENSMUST00000106746|mouse|control|control (ssRNA)
RNA: GGGAGUUCUACAGUCCGACGAUCGGCAAUUCUGUAAAGAAGACUCUCAAUUUUGAUGCGCUCAACCUCCACCGGGCACGGCCCUGUGAAGUCUGCCAUGGAGUACUGGCCAAGAGAGAGCAGGGCGUCGGUGCAGUGCUGGAGCAACAGAGGAUUGAGCAUCA
B21: 139370288_139370408_1793_CDS_ENSG00000148396_ENST00000313050|human|control|control (ssRNA)
RNA: GGGAGUUCUACAGUCCGACGAUCGGUUGAGGGCUGGGACACGCUGCCACGGUAAUUCUGGCUCACAGUGGUCUCGUCUGUUUCACCUCCUACGGGAGAAGAAUCGAUUUGCUUAAAAAAACUACCUGAAGCUUCAUCCUCGGGCAACAGAGGAUUGAGCAUCA
B22: 15271559_15271679_6895_CDS_ENSG00000074181_ENST00000263388|human|control|control (ssRNA)
RNA: GGGAGUUCUACAGUCCGACGAUCGGGAAGUGGCUGGGCAGGCAGUGCCCCAGUGGUGGUGGCCAUGGCCCCAGUGGCAGUGGCUGGGCUAGGCGUGGAUUCGGACCAGUCUGAGAGGGAGGGAGGUGAGGGGCUGGCCCAGUGCAACAGAGGAUUGAGCAUCA

Molecular target: T1, UNK ZnF1-3
Assay: nsRBNS (natural sequence RNA bind-n-seq); RBNS binding buffer (assumed for nsRBNS): 25 mM Tris pH 7.5, 150 mM KCl, 3 mM MgCl2, 0.01% Triton X-100, 500 ug/ml BSA, 20 U/ml SUPERase-In, 4 C; UNK is unkempt and MSI1 is Musashi-1; names of the RNAs are library labels; protein concentration not given here; high values mean tight binding

Binder | binding signal [enrichment R]
B1 | 0.505
B2 | 0.831
B3 | 0.538
B4 | 0.858
B5 | 0.57
B6 | 0.644
B7 | 0.93
B8 | 1.04
B9 | 3.58
B10 | 9.75
B11 | 16.7
B12 | 9.22
B13 | 8.41
B14 | 3.44
B15 | 0.493
B16 | 1.14
B17 | 0.531
B18 | 0.804
B19 | 0.73
B20 | 0.894
B21 | 0.768
B22 | 2.43

From publication PMC12136788
